G9a inh: qHTS Assay for Inhibitors of Histone Lysine Methyltransferase G9a | Histone-lysine N-methyltransferase EHMT2 (Homo sapiens), Q96KQ7 | G9a H3K9 monomethylation, AlphaScreen, 2 h | Potency, µM (highest dose often 102 µM), usual class: inhibitors | 8.8% of 350,000 active; further: nearly all actives have a fitted effect of over 75% in size
Target sequence (Q96KQ7 913-1193 limits assumed): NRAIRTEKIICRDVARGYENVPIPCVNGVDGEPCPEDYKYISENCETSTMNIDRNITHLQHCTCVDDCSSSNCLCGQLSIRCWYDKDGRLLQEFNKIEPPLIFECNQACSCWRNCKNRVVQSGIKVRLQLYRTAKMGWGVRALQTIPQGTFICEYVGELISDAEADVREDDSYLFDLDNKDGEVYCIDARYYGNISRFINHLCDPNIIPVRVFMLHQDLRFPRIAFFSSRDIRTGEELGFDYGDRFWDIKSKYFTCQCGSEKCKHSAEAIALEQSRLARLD
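Readings reflect AlphaScreen signal from monomethyl-H3K9 antibody detection. HMT at 20 nM; substrate b-H3K9 500 nM; cofactor SAM 20 uM; 2 h RT reaction; compounds tested as titrations in qHTS with 15 min preincubation.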
Sfp inh: qHTS Assay for Inhibitors of Bacillus subtilis Sfp phosphopantetheinyl transferase (PPTase); 4'-phosphopantetheinyl transferase ffp (Bacillus subtilis), Q9F4F7; Biochemical Sfp PPTase activity, qHTS; Potency, µM, hits mostly inhibitors; 3.5% of 310,000 active; AID 1490, 2009;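 further: the enzyme is Sfp with the accession as filed and its product quenches rhodamine fluorescence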
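Buffer: 50 mM Hepes-Na pH 7.6, 10 mM MgCl2, 0.01% Nonidet P-40, 0.01% BSA. Enzyme 15 nM, pre-exposed to compound 15 min; substrates then added and fluorescence change tracked over 30 min.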
BAZ2B block: qHTS Assay for Inhibitors of BAZ2B; 4.4% of 360,000 active; Bromodomain adjacent to zinc finger domain protein 2B (Homo sapiens), Q9UIF8; AlphaScreen BAZ2B-H3K14Ac peptide displacement; Potency, µM (titrated, usually from 114 µM), hits mostly inhibitors; AID 504333, 2011; further: nearly all actives have a fitted effect of over 60% in size
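In this displacement format the biotinylated H3(5-23) peptide acetylated at Lys14 serves as ligand at 50 nM, with BAZ2B at 50 nM in PBS pH 7.4 containing 0.01% Tween-20. Donor and acceptor beads are 10 ug/mL final.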
TDP1 block: qHTS Assay for Inhibitors of Tyrosyl-DNA Phosphodiesterase (TDP1) | Tyrosyl-DNA phosphodiesterase 1 (Homo sapiens), Q9NUW8 | recombinant TDP1, AlphaScreen DNA substrate cleavage | Potency, µM (top dose mostly 130 µM), usual class: inhibitors | 0.28% of 350,000 active; further: nearly all actives have a fitted effect of over 40% in size
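Here, a 5' biotin and 3' phosphotyrosine-FITC DNA oligonucleotide reports Tdp1 activity: intact substrate bridges AlphaScreen beads, while cleavage leaves a 3' phosphate and drops signal. All incubations at room temperature.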
JMJD2A Tudor: qHTS Assay for Inhibitors of JMJD2A-Tudor Domain | Lysine-specific demethylase 4A (Homo sapiens), O75164 | AlphaScreen JMJD2A-Tudor / H3K4me3 peptide binding | Potency, µM (highest dose often 114 µM), hits mostly inhibitors | 4.4% of 390,000 active | AID 504339, 2011; further: nearly all actives have a fitted effect of over 50% in size
HP1b binding inh: HTS for Inhibitors of HP1-beta Chromodomain Interactions with Methylated Histone Tails; Chromobox protein homolog 1 (Homo sapiens), P83916; AlphaScreen HP1-beta / biotin-H3K9me3 peptide binding; Potency, µM (highest dose often 114 µM), hits mostly inhibitors; 0.56% of 390,000 active; AID 540317, 2011; further: nearly all actives have a fitted effect of over 70% in size
Target sequence (P83916 whole entry, looked up): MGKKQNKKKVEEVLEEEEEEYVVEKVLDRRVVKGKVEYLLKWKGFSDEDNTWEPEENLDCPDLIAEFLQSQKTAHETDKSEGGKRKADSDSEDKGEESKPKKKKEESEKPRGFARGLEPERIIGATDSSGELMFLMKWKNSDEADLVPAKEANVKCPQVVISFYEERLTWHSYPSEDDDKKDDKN
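AlphaScreen: HP1-beta (50 nM) preformed 30 min with biotin-H3(1-18)K9me3 peptide (50 nM) in PBS pH 7.4, 0.01% Tween-20. Compound added for 30 min at RT, then streptavidin donor/nickel chelate acceptor beads (10 ug/mL) for 30 min.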
Of the large screens only hits and unclear results are named; the others gave an inactive call. This is a sample that favours compounds with a hit; in the whole collection about 12% have one here. The call rests on the fitted dose curve; in most records, active means well fitted curve in the direction sought with a large enough effect; inconclusive means small, poorly fitted or top-dose-only effect, or another doubt; inactive means no such curve, though single readings can be large; an effect the other way counts as inactive or inconclusive.

CCOc1ccc(-n2c(C)nc(O)c2N=Nc2ccccc2)cc1	G9a inh 1.41µM, BAZ2B block inconclusive, JMJD2A Tudor inconclusive
CCc1nn2c(=O)cc(N3C(C)CNCC3C)nc2s1 (stereo not given)	none (no result: G9a inh, Sfp inh, BAZ2B block, TDP1 block, HP1b binding inh)
CN1C(=O)/C(=C/c2ccco2)SC1=Nc1ccc(N2CCOCC2)cc1	G9a inh 7.1µM, BAZ2B block 7.9µM, HP1b binding inh inconclusive
O=[N+]([O-])c1ccccc1N=Nc1ccc(O)cc1	JMJD2A Tudor 50.1µM, HP1b binding inh inconclusive (no result: G9a inh, Sfp inh, BAZ2B block, TDP1 block)
CC(C)(C)OC(=O)NCCCNc1ncnc2ccc(-c3ccc4c(c3)OCO4)cc12	none (no result: G9a inh, Sfp inh, BAZ2B block, TDP1 block, HP1b binding inh)
CC(C)(C)C(=O)Nc1cccc(-c2nnc(-c3cccc(NC(=O)C(C)(C)C)c3)o2)c1	none
O=C(Nc1nc2nc(-c3ccccc3)cc(=O)n2[nH]1)c1ccc(F)cc1	BAZ2B block 79.4µM (no result: Sfp inh, TDP1 block)
N#CCNC1CC(=O)N(c2ccc(F)cc2)C1=O (stereo not given)	G9a inh 7.9µM, Sfp inh inconclusive (no result: TDP1 block)
Cc1nc2ncnn2c(N2CCN(C(c3ccccc3)c3ccccc3)CC2)c1C	G9a inh inconclusive, Sfp inh 79µM, BAZ2B block inconclusive, JMJD2A Tudor inconclusive
CCCCOC(=O)/C=C\C(=O)OCCCC	none (no result: TDP1 block)
O=C(/C=N/O)NCCCn1ccnc1	G9a inh inconclusive, BAZ2B block 79µM
COc1ccc(NC2CCCN(C(=O)C3(C)CCCCC3)C2)cc1 (stereo not given)	BAZ2B block 32µM (no result: G9a inh)
COc1ccc(/C=N/NC(=O)c2c(C)nc3ccc(Cl)cn23)cc1OC	none (no result: TDP1 block)
Cc1ccc(C2c3c(-c4cc(C)ccc4O)n[nH]c3C(=O)N2Cc2ccco2)cc1 (stereo not given)	G9a inh 28µM, BAZ2B block 22µM, JMJD2A Tudor inconclusive (no result: Sfp inh)
NC(=S)N/N=C/c1coc2ccc(Cl)cc2c1=O	none
Cc1nc2ccccc2c(=O)n1/N=C/c1cc(Br)ccc1O	JMJD2A Tudor inconclusive (no result: TDP1 block)
O=C(CSc1ccc(-c2cccs2)nn1)Nc1ccccc1	none
NNC(=O)c1nc[nH]c1C(=O)Nc1ccccc1	G9a inh inconclusive, BAZ2B block 1.3µM, JMJD2A Tudor inconclusive (no result: TDP1 block)
C=CC[C@@H](Cc1ccc(F)cc1)C(=O)OC[C@@H]1CCCN1C(=O)[C@H](CC=C)CC(=O)N(CCO)Cc1ccccc1	none (no result: G9a inh, Sfp inh, BAZ2B block)
C=CCn1c(C)cc(C(=O)CSc2nc3ccccc3c(=O)[nH]2)c1C	G9a inh 50.1µM, Sfp inh inconclusive, BAZ2B block inconclusive
COc1ccccc1CN1CCNC(=O)C1CC(=O)NCC1CCOCC1 (stereo not given)	none
CN1CCN(C2=Nc3c(Cl)cc(Cl)c4cccc2c34)CC1	G9a inh inconclusive, BAZ2B block 28.2µM, JMJD2A Tudor 50.1µM, HP1b binding inh inconclusive
CC(Sc1nnc(-c2ccco2)n1C)C(=O)Nc1nccs1 (stereo not given)	JMJD2A Tudor 32µM (no result: Sfp inh)
CN1CCc2c(sc3c2C(=O)NC(c2ccc(OC(=O)c4ccc(C(C)(C)C)cc4)cc2)N3)C1 (stereo not given)	G9a inh 7.9µM (no result: Sfp inh)
CCOC(=O)N1CCN(C(=O)Nc2ccccc2Cl)CC1	none
CCN1C(=O)[C@H]2[C@@H](c3ccc(SC4CCCCC4)cc3)N[C@@](CC(C)C)(C(=O)OC)[C@H]2C1=O	none (no result: Sfp inh)
CCOC(=O)C1CCN(C(=O)c2cccc(NS(=O)(=O)c3ccc(F)c(F)c3)c2)CC1	G9a inh 50.1µM, Sfp inh inconclusive
Cc1ccc(NC(=O)CN(C)S(=O)(=O)c2cnc[nH]2)cc1	none (no result: Sfp inh)
COc1cc(C(=O)N(Cc2ccccn2)CC2CCCO2)cc(OC)c1OC (stereo not given)	BAZ2B block 56µM, JMJD2A Tudor 18µM
CC(=O)NNS(=O)(=O)c1scc(S(=O)(=O)c2ccc(Cl)cc2)c1C	none (no result: TDP1 block)
O=C(COC(=O)Cc1ccccc1F)Nc1ccc(Cl)cn1	JMJD2A Tudor 20µM
O=[N+]([O-])c1ccc(O)c(/C=N/n2c(-c3ccccc3)n[nH]c2=S)c1	Sfp inh inconclusive, JMJD2A Tudor 5.6µM (no result: TDP1 block)
CCCNC(=O)C1=CC(c2ccc3c(c2)OCO3)=NS(=O)(=O)N1C	none (no result: Sfp inh)
CN(C(=O)c1cc2nc(-c3ccco3)cc(C(F)(F)F)n2n1)c1ccc(OC(F)(F)Cl)cc1	none (no result: Sfp inh)
O=C(Nc1cccc(S(=O)(=O)N2CCOCC2)c1)c1ccc(=O)[nH]c1	none (no result: G9a inh, Sfp inh, BAZ2B block)
N=C1C(c2nc3ccccc3c(=O)[nH]2)=C(O)CN1CCc1ccccc1	G9a inh inconclusive, TDP1 block 71µM
O=C(COc1ccc(F)cc1)Nc1cc(S(=O)(=O)N2CCCCC2)ccc1N1CCCCC1	G9a inh 2µM, BAZ2B block inconclusive, JMJD2A Tudor inconclusive (no result: Sfp inh, TDP1 block)
CN1CCN(C(=O)C(=O)Nc2c3c(nn2-c2ccc(F)cc2)CSC3)CC1	none (no result: Sfp inh)
Cc1ccc(C)c(NC(=S)NC(NC(=O)N(C)C)C(Cl)(Cl)Cl)c1 (stereo not given)	G9a inh 4.47µM
CNC(=O)c1nc[nH]c1C(=O)NC	G9a inh inconclusive, BAZ2B block inconclusive, JMJD2A Tudor 28µM
CN(CC(=O)Nc1cccc(F)c1)C(=O)c1ccc(-c2cccc(C(F)(F)F)c2)o1	G9a inh 18µM (no result: Sfp inh, TDP1 block)
COc1ccc(CNC(=O)CN2C(=O)CSc3ccc(S(=O)(=O)N4CCC(C)CC4)cc32)cc1	none (no result: Sfp inh)
CCCN1C(=O)C(O)(CC(=O)c2ccc(OC)c(OC)c2)c2ccccc21 (stereo not given)	none (no result: Sfp inh, TDP1 block)
COc1ccc(Nc2c(-c3ccc(Cl)cc3)nc3cnccn23)cc1OC	G9a inh 13µM, BAZ2B block 45µM, JMJD2A Tudor 56µM (no result: Sfp inh)
CCOC(=O)c1ccccc1NC(=O)c1cc2c(=O)oc3ccc(C)cc3c2s1	none (no result: Sfp inh)
COc1ccc(-n2c(=O)c3ccccc3n(CC(=O)OCc3ccccc3)c2=O)cc1OC	none
O=C(CSc1nc(-c2ccccc2)c2ccccc2n1)Nc1ccc(F)cc1	none (no result: Sfp inh)
O=c1c2cc(O)c(O)cc2oc2cc(O)c(C3OC(CO)C(O)C(O)C3O)c(O)c12 (stereo not given)	G9a inh 2.8µM, BAZ2B block 13µM, JMJD2A Tudor 7.9µM, HP1b binding inh inconclusive
CCN(CCO)Cc1cc(=O)oc2cc3c(cc12)CCC3	G9a inh 40µM
COc1ccc(C(CCN2CCCC(C)C2)c2c(OC)cc(OC)c3c(C)cc(=O)oc23)cc1 (stereo not given)	none
COC(=O)c1ccc(C2NC(C(=O)O)CS2)cc1 (stereo not given)	G9a inh 3.5µM, Sfp inh 56µM, BAZ2B block inconclusive, JMJD2A Tudor 6.3µM
CC1CCCN(CCSc2ccc(Cl)cc2)C1 (stereo not given)	G9a inh 11µM, JMJD2A Tudor inconclusive, HP1b binding inh inconclusive

Compound activity from PubChem.
